Reference: PMC7862700, “An all-to-all approach to the identification of sequence-specific readers for epigenetic DNA modifications on cytosine”

Experiments:
Assay in all cases: DAPPL (digital affinity profiling via proximity ligation, sequencing); 10 mM Tris-HCl pH 7.5, 50 mM NaCl, 1 mM DTT, 4% glycerol, room temperature, 30 min; GST-TFs on glutathione beads, 16-mer random dsDNA library, 0.1% formaldehyde crosslink after washing; high values mean tight binding
Conditions in all cases: protein: recombinant; tags: N-terminal GST; dsDNA, one strand shown
FLI1 = target: T1, FLI1 (Homo sapiens, UniProt Q01543 1-452)
T1 sequence: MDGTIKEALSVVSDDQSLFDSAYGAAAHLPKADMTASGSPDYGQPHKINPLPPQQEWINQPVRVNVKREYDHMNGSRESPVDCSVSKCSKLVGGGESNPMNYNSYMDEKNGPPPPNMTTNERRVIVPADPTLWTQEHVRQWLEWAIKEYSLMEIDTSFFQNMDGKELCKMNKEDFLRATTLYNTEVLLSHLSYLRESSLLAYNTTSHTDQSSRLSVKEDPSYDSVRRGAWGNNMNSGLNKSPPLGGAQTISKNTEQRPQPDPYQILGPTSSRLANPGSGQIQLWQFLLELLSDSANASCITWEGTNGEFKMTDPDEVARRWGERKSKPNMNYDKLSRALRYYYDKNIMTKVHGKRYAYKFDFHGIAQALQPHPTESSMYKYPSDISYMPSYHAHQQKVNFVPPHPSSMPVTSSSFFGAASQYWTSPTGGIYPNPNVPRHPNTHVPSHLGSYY
Procedure, shortened: (§1)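 Binding signal is given per hexamer as its read frequency for a factor divided by its frequency in the tag-only sample. GST-fused human transcription factors were expressed in yeast, captured on glutathione beads, barcoded with DNA and pooled with that sample, then incubated with 200 nmole of a 16-mer random double-stranded DNA library in Tris/NaCl/DTT/glycerol buffer for 30 min at room temperature. The pools were then washed, crosslinked, proximity-ligated, amplified by PCR and sequenced on an Illumina NextSeq500.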

ELK1 = target: T2, ELK1 (Homo sapiens, UniProt P19419 1-428)
T2 sequence: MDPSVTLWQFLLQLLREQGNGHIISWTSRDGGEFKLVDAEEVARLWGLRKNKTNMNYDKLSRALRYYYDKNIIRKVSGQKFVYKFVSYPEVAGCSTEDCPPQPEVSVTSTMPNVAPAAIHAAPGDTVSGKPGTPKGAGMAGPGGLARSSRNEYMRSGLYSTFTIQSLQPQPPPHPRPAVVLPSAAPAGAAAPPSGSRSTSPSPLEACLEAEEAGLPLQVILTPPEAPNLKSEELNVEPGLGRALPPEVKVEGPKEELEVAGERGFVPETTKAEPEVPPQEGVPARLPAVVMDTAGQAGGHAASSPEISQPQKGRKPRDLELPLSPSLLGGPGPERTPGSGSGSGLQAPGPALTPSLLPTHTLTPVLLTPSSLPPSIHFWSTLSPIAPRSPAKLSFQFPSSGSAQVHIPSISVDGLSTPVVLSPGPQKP
Procedure, shortened: as §1

GABPA = target: T3, GABPA (Homo sapiens, UniProt Q06546 1-454)
T3 sequence: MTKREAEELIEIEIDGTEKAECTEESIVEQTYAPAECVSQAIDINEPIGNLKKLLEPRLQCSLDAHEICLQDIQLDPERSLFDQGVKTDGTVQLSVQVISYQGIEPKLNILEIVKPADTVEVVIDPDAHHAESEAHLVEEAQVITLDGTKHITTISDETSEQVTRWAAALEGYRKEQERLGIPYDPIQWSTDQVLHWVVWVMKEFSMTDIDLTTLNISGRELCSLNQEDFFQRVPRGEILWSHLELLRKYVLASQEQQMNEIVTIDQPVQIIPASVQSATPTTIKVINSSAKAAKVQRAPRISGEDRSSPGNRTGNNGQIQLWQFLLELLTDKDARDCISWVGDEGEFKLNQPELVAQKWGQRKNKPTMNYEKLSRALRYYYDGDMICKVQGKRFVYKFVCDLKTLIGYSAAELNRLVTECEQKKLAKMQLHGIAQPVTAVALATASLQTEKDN
Procedure, shortened: as §1

ERG = target: T4, ERG (Homo sapiens, UniProt P11308 1-479)
T4 sequence: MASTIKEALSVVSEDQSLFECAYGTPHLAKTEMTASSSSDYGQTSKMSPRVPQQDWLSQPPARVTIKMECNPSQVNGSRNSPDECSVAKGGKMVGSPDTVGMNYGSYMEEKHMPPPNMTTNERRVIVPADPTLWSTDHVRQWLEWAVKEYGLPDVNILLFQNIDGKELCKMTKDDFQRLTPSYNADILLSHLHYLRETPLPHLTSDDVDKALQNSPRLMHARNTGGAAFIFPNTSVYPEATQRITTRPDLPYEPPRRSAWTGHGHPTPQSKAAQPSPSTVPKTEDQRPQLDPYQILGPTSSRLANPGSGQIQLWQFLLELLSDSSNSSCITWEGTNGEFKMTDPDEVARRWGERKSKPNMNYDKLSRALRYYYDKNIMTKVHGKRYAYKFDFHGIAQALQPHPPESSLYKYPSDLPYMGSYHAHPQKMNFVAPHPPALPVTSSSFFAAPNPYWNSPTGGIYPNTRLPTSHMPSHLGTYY
Procedure, shortened: as §1

ELF1 = ELF1 (Homo sapiens, UniProt P32519 1-619)
Procedure, shortened: as §1

EHF = target: T5, EHF (Homo sapiens, UniProt Q9NZC4 1-300)
T5 sequence: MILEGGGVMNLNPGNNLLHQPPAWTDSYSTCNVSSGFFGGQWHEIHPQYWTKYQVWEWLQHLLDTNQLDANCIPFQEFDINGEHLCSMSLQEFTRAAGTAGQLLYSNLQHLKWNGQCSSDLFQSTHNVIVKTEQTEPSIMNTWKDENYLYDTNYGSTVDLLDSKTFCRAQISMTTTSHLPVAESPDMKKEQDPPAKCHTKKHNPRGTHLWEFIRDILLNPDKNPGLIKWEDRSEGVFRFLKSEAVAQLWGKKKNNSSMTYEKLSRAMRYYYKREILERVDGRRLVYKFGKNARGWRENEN
Procedure, shortened: as §1

SPI1 = SPI1 (Homo sapiens, UniProt P17947 1-270)
Procedure, shortened: as §1

SPIB = SPIB (Homo sapiens, UniProt Q01892 1-262)
Procedure, shortened: as §1

ELK3 = target: T6, ELK3 (Homo sapiens, UniProt P41970 1-407)
T6 sequence: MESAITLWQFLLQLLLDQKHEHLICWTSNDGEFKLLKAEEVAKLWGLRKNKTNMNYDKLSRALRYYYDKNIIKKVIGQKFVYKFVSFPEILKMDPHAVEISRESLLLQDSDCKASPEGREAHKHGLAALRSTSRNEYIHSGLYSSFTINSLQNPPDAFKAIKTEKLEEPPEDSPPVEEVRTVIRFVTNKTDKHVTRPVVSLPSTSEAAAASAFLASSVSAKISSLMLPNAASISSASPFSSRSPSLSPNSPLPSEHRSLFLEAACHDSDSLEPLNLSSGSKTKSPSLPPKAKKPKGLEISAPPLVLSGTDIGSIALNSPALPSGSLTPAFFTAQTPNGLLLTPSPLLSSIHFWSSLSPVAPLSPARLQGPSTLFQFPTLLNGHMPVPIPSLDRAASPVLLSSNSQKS
Procedure, shortened: as §1

FEV = target: T7, FEV (Homo sapiens, UniProt Q99581 1-238)
T7 sequence: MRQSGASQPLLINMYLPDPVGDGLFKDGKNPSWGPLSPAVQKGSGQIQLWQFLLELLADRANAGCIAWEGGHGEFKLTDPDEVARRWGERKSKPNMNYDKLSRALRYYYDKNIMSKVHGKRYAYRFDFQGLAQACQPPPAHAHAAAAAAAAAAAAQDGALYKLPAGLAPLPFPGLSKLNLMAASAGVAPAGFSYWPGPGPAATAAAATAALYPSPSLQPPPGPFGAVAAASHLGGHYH
Procedure, shortened: as §1

ETV5 = ETV5 (Homo sapiens, UniProt P41161 1-510)
Procedure, shortened: as §1

SPIC = target: T8, SPIC (Homo sapiens, UniProt Q8N5J4 1-248)
T8 sequence: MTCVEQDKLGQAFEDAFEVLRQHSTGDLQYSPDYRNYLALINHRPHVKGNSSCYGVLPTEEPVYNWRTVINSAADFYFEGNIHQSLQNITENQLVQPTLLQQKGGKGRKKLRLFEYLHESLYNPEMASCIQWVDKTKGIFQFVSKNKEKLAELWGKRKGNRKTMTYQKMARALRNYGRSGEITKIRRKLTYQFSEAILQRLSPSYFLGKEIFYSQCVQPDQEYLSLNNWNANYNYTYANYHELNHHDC
Procedure, shortened: as §1

ELF4 = ELF4 (Homo sapiens, UniProt Q99607 1-663)
Procedure, shortened: as §1

ELK4 = target: T9, ELK4 (Homo sapiens, UniProt P28324-2 1-405)
T9 sequence: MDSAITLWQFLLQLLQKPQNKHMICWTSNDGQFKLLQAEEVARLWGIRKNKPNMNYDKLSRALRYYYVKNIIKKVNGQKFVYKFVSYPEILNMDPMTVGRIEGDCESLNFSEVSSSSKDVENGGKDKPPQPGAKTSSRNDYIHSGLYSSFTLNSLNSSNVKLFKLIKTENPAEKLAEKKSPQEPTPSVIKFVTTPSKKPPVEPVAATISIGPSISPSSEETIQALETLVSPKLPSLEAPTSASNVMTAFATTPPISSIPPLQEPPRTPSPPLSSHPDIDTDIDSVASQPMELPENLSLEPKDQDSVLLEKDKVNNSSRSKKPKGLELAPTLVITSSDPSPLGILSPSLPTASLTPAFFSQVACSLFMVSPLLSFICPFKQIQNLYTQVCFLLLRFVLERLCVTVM
Procedure, shortened: as §1

ETV2 = target: T10, ETV2 (Homo sapiens, UniProt O00321 1-342)
T10 sequence: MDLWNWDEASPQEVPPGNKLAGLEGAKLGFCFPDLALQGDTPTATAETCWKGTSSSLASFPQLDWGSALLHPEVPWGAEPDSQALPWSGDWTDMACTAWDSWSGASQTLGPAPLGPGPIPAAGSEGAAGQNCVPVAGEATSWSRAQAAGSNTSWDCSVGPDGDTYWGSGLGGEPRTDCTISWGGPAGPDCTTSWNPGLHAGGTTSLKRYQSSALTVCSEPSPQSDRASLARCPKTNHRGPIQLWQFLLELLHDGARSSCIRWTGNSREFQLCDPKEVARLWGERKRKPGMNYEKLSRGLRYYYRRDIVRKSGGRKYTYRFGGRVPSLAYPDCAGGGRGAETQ
Procedure, shortened: as §1

ELF3 = target: T11, ELF3 (Homo sapiens, UniProt P78545 1-371)
T11 sequence: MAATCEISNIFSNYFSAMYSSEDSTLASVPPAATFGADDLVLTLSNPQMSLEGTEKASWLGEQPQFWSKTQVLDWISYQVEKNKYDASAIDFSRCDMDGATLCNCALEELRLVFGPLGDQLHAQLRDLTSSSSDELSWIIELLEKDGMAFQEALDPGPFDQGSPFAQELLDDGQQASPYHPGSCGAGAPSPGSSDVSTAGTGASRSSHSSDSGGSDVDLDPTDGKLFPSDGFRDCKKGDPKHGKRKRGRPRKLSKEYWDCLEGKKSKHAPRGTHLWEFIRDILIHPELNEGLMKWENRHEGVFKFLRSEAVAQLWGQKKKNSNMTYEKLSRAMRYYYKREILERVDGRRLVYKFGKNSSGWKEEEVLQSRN
Procedure, shortened: as §1

ETV1 = ETV1 (Homo sapiens, UniProt P50549 1-477)
Procedure, shortened: as §1

Sequence of SPIB (Q01892 whole entry): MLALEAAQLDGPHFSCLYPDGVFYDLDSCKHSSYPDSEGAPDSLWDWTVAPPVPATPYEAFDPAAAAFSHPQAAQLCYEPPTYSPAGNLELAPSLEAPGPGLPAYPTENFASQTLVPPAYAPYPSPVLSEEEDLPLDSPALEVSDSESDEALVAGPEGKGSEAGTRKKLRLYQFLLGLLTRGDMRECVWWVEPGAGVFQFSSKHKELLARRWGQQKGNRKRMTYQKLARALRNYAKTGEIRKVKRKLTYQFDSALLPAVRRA
Sequence of ELF1 (P32519 whole entry): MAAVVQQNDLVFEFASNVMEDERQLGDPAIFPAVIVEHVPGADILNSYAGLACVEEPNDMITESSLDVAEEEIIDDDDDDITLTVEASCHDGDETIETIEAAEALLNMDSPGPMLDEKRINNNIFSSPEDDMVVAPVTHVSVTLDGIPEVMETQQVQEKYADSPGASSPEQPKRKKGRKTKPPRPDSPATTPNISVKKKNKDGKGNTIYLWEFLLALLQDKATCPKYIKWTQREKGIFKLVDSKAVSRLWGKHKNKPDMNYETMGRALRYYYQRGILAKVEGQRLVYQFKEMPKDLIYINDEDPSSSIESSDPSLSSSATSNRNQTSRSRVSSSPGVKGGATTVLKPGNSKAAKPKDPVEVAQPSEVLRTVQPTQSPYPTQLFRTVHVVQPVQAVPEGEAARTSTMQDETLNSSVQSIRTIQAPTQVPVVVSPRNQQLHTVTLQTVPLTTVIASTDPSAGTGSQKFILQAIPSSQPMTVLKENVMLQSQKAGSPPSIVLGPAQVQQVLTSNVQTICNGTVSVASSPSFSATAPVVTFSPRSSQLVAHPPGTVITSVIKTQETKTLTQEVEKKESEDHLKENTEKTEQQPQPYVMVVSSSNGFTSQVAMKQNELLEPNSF
Sequence of ELF4 (Q99607 whole entry): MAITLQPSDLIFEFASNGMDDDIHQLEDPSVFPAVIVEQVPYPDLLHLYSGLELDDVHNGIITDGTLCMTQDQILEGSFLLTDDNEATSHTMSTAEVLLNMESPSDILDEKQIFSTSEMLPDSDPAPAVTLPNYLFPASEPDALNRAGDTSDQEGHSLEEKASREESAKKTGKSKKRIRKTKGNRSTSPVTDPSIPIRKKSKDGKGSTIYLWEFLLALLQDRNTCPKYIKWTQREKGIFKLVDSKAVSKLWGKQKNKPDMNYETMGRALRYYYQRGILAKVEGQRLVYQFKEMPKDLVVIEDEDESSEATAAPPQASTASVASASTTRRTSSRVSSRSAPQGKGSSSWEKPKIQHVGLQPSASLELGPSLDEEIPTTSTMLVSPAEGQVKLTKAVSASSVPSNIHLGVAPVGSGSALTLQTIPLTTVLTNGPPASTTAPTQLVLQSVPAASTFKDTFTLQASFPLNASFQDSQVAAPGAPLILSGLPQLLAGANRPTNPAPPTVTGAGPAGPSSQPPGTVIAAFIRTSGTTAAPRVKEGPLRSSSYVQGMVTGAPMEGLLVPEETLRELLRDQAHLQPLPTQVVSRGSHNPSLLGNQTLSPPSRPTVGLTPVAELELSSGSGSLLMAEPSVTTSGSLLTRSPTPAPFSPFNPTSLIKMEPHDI
Sequence of ETV1 (P50549 whole entry): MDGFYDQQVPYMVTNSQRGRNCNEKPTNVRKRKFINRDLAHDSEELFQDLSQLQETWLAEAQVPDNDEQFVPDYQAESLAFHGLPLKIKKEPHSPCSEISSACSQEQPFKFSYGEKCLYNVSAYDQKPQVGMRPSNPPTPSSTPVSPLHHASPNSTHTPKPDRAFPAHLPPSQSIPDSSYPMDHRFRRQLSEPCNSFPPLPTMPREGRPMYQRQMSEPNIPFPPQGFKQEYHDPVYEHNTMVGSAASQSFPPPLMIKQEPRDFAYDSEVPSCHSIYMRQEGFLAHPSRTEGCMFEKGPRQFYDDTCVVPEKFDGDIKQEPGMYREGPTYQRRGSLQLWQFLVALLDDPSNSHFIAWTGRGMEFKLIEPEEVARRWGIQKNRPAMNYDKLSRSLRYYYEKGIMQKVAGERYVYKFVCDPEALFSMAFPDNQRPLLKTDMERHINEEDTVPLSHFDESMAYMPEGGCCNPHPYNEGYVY
Sequence of ETV5 (P41161 whole entry): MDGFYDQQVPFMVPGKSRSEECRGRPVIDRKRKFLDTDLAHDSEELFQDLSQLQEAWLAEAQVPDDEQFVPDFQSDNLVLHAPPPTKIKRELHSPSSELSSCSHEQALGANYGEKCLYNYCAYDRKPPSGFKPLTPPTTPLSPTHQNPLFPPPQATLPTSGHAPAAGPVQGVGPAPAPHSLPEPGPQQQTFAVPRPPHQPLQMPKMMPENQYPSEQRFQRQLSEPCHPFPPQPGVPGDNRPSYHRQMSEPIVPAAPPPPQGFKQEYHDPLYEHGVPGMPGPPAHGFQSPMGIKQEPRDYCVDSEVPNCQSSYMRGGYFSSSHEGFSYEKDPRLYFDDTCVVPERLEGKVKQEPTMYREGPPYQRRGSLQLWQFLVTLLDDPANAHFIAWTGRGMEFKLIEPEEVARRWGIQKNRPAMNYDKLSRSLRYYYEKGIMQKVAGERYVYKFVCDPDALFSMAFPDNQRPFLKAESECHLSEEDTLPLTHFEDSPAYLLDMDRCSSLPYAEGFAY

| Sequence | binding signal (FLI1) | binding signal (ELK1) | binding signal (GABPA) | binding signal (ERG) | binding signal (ELF1) | binding signal (EHF) | binding signal (SPI1) | binding signal (SPIB) | binding signal (ELK3) | binding signal (FEV) | binding signal (ETV5) | binding signal (SPIC) | binding signal (ELF4) | binding signal (ELK4) | binding signal (ETV2) | binding signal (ELF3) | binding signal (ETV1) |
| --- | --- | --- | --- | --- | --- | --- | --- | --- | --- | --- | --- | --- | --- | --- | --- | --- | --- |
| ACAAAC | 1.15 fold enrichment (6-mer frequency, TF over GST control) | 1.15 fold enrichment (6-mer frequency, TF over GST control) | 1.14 fold enrichment (6-mer frequency, TF over GST control) | 1.16 fold enrichment (6-mer frequency, TF over GST control) | 1.12 fold enrichment (6-mer frequency, TF over GST control) | 1.15 fold enrichment (6-mer frequency, TF over GST control) | 1.11 fold enrichment (6-mer frequency, TF over GST control) | 1.11 fold enrichment (6-mer frequency, TF over GST control) | 1.17 fold enrichment (6-mer frequency, TF over GST control) | 1.15 fold enrichment (6-mer frequency, TF over GST control) | 1.08 fold enrichment (6-mer frequency, TF over GST control) | 1.11 fold enrichment (6-mer frequency, TF over GST control) | 1.12 fold enrichment (6-mer frequency, TF over GST control) | 1.08 fold enrichment (6-mer frequency, TF over GST control) | 1.24 fold enrichment (6-mer frequency, TF over GST control) | 1.12 fold enrichment (6-mer frequency, TF over GST control) | 1.12 fold enrichment (6-mer frequency, TF over GST control) |
| CCTCAC | 1.29 fold enrichment (6-mer frequency, TF over GST control) | 1.3 fold enrichment (6-mer frequency, TF over GST control) | 1.26 fold enrichment (6-mer frequency, TF over GST control) | 1.22 fold enrichment (6-mer frequency, TF over GST control) | 1.22 fold enrichment (6-mer frequency, TF over GST control) | 1.28 fold enrichment (6-mer frequency, TF over GST control) | 1.28 fold enrichment (6-mer frequency, TF over GST control) | 1.21 fold enrichment (6-mer frequency, TF over GST control) | 1.33 fold enrichment (6-mer frequency, TF over GST control) | 1.27 fold enrichment (6-mer frequency, TF over GST control) | 1.25 fold enrichment (6-mer frequency, TF over GST control) | 1.11 fold enrichment (6-mer frequency, TF over GST control) | 1.31 fold enrichment (6-mer frequency, TF over GST control) | 1.16 fold enrichment (6-mer frequency, TF over GST control) | 1.24 fold enrichment (6-mer frequency, TF over GST control) | 1.2 fold enrichment (6-mer frequency, TF over GST control) | 1.27 fold enrichment (6-mer frequency, TF over GST control) |
